Paper PMC7862700, “An all-to-all approach to the identification of sequence-specific readers for epigenetic DNA modifications on cytosine”

Columns and labels:
Test in all cases: DAPPL (digital affinity profiling via proximity ligation, sequencing); 10 mM Tris-HCl pH 7.5, 50 mM NaCl, 1 mM DTT, 4% glycerol, room temperature, 30 min; GST-TFs on glutathione beads, 16-mer random dsDNA library, 0.1% formaldehyde crosslink after washing; high values mean tight binding
FEV = target: T1, FEV (Homo sapiens, UniProt Q99581 1-238); settings: protein: recombinant; tags: N-terminal GST; dsDNA, one strand shown
T1 sequence: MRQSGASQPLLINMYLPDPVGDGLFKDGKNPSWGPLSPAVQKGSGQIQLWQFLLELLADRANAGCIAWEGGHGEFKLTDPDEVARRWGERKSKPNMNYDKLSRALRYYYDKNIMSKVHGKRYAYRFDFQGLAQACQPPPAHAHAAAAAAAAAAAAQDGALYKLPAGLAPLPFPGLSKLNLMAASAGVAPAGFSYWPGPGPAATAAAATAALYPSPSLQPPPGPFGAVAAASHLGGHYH
Method in brief: (§1)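 In yeast, human transcription factors were expressed with a GST fusion, then pulled down on glutathione beads and given DNA barcodes. Pooled with a tag-only sample, they were exposed to 200 nmole of a 16-mer random double-stranded DNA library (Tris/NaCl/DTT/glycerol buffer, room temperature, 30 min), washed, crosslinked with 0.1% formaldehyde, proximity-ligated using BsaI/T4 ligase for 1 h at 37 °C, PCR-amplified and read on an Illumina NextSeq500. Each hexamer's frequency of reads for a factor, divided by the matching frequency for the tag-only sample, gives the binding signal.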

ETV5 = ETV5 (Homo sapiens, UniProt P41161 1-510); settings: protein: recombinant; tags: N-terminal GST; dsDNA, one strand shown
Method in brief: as §1

HSF1 = HSF1 (Homo sapiens, UniProt Q00613 1-529); settings: protein: recombinant; tags: N-terminal GST; chain copies: 3; dsDNA, one strand shown
Method in brief: as §1

SPIC = target: T2, SPIC (Homo sapiens, UniProt Q8N5J4 1-248); settings: protein: recombinant; tags: N-terminal GST; dsDNA, one strand shown
T2 sequence: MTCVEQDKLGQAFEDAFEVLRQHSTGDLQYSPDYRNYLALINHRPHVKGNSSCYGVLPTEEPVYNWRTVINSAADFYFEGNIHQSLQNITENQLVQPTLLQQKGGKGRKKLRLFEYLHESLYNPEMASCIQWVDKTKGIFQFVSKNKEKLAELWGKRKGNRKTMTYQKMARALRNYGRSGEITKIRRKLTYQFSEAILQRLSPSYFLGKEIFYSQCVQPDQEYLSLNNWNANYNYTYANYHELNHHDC
Method in brief: as §1

ELF4 = ELF4 (Homo sapiens, UniProt Q99607 1-663); settings: protein: recombinant; tags: N-terminal GST; dsDNA, one strand shown
Method in brief: as §1

ELK4 = target: T3, ELK4 (Homo sapiens, UniProt P28324-2 1-405); settings: protein: recombinant; tags: N-terminal GST; dsDNA, one strand shown
T3 sequence: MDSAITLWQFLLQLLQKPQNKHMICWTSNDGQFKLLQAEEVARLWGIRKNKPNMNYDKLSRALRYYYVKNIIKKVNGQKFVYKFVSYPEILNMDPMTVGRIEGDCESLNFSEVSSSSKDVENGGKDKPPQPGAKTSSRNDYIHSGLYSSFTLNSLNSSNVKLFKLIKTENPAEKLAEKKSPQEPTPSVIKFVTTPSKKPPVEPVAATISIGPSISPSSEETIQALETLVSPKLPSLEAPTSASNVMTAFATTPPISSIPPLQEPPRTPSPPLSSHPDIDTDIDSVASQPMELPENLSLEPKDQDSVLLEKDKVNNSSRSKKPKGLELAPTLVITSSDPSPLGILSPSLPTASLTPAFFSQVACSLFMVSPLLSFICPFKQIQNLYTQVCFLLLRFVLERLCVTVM
Method in brief: as §1

ETV2 = target: T4, ETV2 (Homo sapiens, UniProt O00321 1-342); settings: protein: recombinant; tags: N-terminal GST; dsDNA, one strand shown
T4 sequence: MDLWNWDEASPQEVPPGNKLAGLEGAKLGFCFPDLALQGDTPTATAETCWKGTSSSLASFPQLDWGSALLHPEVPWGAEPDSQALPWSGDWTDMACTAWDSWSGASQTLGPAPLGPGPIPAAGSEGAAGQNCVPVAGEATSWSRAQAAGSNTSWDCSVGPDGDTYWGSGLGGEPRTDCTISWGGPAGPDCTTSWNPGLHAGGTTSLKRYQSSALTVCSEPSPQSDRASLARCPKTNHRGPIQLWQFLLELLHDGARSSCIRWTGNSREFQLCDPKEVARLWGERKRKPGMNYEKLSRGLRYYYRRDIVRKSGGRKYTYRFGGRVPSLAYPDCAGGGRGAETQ
Method in brief: as §1

ELF3 = target: T5, ELF3 (Homo sapiens, UniProt P78545 1-371); settings: protein: recombinant; tags: N-terminal GST; dsDNA, one strand shown
T5 sequence: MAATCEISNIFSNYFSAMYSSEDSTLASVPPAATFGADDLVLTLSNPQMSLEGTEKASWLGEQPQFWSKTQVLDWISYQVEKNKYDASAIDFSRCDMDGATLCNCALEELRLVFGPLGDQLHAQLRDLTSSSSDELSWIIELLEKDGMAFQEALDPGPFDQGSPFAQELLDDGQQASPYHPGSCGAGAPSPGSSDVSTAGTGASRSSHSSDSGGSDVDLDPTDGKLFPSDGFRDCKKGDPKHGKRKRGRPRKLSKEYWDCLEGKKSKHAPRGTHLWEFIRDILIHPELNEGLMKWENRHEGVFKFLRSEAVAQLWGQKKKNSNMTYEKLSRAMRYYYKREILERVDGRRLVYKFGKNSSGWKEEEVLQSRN
Method in brief: as §1

CRX = CRX (Homo sapiens, UniProt O43186 1-299); settings: protein: recombinant; tags: N-terminal GST; dsDNA, one strand shown
Method in brief: as §1

ETV1 = ETV1 (Homo sapiens, UniProt P50549 1-477); settings: protein: recombinant; tags: N-terminal GST; dsDNA, one strand shown
Method in brief: as §1

ERF = target: T6, ERF (Homo sapiens, UniProt P50548 1-548); settings: protein: recombinant; tags: N-terminal GST; dsDNA, one strand shown
T6 sequence: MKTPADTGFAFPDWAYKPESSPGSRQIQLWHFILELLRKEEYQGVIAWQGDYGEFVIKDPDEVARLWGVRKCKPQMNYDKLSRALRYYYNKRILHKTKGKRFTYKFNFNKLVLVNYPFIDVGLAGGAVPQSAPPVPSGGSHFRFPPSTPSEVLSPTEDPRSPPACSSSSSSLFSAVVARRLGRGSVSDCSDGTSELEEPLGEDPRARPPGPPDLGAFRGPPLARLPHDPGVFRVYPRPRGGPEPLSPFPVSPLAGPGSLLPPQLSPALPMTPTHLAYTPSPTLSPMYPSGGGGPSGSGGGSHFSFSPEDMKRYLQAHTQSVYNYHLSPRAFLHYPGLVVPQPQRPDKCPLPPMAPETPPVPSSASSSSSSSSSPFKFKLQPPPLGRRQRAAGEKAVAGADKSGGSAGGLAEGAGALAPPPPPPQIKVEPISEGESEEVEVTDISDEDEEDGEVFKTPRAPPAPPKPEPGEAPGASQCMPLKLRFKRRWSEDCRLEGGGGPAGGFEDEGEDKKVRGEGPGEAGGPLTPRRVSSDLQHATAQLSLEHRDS
Method in brief: as §1

ETV3L = target: T7, ETV3L (Homo sapiens, UniProt Q6ZN32 1-361); settings: protein: recombinant; tags: N-terminal GST; dsDNA, one strand shown
T7 sequence: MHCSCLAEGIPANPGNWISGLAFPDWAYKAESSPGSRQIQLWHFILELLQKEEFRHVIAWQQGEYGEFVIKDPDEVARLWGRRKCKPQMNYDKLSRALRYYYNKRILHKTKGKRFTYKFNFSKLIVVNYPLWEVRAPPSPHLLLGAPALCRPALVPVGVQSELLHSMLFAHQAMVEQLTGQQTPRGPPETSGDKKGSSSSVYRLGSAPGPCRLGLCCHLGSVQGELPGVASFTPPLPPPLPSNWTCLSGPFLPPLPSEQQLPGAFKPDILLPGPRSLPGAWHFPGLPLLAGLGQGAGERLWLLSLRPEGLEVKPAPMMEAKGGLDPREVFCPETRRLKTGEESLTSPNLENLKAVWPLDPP
Method in brief: as §1

ETS2 = target: T8, ETS2 (Homo sapiens, UniProt P15036 1-469); settings: protein: recombinant; tags: N-terminal GST; dsDNA, one strand shown
T8 sequence: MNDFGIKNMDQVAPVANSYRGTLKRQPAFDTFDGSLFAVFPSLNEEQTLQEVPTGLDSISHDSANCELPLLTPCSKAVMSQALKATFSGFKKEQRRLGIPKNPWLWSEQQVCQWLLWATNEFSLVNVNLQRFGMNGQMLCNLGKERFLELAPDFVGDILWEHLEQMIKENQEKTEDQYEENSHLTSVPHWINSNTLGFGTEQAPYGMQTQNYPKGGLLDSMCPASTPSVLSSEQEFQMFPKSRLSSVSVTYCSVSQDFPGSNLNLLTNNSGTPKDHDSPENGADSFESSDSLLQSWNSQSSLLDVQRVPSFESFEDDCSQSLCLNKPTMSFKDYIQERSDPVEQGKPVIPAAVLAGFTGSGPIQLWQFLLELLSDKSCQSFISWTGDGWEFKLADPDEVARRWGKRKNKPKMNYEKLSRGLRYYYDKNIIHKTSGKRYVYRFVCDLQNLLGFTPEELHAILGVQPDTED
Method in brief: as §1

SPDEF = target: T9, SPDEF (Homo sapiens, UniProt O95238 1-335); settings: protein: recombinant; tags: N-terminal GST; dsDNA, one strand shown
T9 sequence: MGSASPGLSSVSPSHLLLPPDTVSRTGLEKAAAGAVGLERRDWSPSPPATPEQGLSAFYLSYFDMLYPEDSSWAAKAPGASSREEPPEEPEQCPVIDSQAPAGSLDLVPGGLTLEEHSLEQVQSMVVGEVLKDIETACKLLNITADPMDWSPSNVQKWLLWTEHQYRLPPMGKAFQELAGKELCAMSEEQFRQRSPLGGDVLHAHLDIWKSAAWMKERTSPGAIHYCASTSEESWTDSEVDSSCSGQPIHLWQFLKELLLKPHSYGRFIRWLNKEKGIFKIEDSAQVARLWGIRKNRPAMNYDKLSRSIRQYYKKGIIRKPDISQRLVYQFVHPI
Method in brief: as §1

ETV7 = target: T10, ETV7 (Homo sapiens, UniProt Q9Y603 1-341); settings: protein: recombinant; tags: N-terminal GST; dsDNA, one strand shown
T10 sequence: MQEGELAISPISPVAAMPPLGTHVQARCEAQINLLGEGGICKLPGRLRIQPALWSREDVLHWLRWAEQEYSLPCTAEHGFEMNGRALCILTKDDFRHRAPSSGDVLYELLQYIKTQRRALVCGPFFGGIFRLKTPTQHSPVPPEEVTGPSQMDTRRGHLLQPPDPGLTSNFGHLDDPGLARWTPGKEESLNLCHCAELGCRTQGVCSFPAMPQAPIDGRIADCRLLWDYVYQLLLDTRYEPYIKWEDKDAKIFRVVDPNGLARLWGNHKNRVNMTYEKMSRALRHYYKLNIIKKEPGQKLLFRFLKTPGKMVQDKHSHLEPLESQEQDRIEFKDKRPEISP
Method in brief: as §1

ELF5 = target: T11, ELF5 (Homo sapiens, UniProt Q9UKW6-2 1-255); settings: protein: recombinant; tags: N-terminal GST; dsDNA, one strand shown
T11 sequence: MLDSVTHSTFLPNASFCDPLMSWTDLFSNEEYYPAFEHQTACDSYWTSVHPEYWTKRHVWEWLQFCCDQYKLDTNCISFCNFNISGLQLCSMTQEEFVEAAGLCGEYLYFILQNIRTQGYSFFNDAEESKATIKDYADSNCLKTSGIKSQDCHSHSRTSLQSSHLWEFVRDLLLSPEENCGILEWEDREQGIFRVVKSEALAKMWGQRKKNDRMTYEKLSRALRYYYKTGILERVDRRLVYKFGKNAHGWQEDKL
Method in brief: as §1

ETV3 = target: T12, ETV3 (Homo sapiens, UniProt P41162-2 1-143); settings: protein: recombinant; tags: N-terminal GST; dsDNA, one strand shown
T12 sequence: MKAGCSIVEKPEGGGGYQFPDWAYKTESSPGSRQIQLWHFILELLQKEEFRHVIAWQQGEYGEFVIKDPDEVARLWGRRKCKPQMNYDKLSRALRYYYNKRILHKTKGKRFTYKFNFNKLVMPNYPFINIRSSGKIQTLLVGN
Method in brief: as §1

ETV6 = ETV6 (Homo sapiens, UniProt P41212 1-452); settings: protein: recombinant; tags: N-terminal GST; dsDNA, one strand shown
Method in brief: as §1

Sequence of HSF1 (Q00613 whole entry): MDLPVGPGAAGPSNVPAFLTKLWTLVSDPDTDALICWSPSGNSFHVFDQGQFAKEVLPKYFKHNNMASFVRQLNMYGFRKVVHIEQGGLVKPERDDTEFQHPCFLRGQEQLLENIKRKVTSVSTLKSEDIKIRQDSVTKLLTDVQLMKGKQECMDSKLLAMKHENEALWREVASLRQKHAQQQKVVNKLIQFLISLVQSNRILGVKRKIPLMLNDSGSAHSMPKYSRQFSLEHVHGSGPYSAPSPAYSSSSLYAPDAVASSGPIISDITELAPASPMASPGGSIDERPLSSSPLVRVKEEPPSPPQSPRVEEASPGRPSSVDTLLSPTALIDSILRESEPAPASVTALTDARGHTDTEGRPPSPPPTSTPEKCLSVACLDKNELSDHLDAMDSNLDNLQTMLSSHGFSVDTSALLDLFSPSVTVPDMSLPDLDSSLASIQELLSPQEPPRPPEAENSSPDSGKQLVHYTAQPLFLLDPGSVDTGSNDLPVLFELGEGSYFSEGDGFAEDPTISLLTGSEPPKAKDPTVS
Sequence of ETV1 (P50549 whole entry): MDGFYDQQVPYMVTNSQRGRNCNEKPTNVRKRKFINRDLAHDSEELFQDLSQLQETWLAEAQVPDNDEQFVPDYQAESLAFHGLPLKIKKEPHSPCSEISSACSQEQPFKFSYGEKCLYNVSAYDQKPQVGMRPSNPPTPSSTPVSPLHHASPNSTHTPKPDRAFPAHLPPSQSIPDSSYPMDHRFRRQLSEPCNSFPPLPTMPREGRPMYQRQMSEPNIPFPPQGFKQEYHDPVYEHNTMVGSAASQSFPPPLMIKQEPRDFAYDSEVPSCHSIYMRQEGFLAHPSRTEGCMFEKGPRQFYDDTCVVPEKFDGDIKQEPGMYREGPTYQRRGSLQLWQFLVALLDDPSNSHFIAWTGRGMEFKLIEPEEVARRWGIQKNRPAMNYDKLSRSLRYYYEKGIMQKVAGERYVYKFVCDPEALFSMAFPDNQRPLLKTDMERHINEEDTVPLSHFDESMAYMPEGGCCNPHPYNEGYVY
Sequence of ELF4 (Q99607 whole entry): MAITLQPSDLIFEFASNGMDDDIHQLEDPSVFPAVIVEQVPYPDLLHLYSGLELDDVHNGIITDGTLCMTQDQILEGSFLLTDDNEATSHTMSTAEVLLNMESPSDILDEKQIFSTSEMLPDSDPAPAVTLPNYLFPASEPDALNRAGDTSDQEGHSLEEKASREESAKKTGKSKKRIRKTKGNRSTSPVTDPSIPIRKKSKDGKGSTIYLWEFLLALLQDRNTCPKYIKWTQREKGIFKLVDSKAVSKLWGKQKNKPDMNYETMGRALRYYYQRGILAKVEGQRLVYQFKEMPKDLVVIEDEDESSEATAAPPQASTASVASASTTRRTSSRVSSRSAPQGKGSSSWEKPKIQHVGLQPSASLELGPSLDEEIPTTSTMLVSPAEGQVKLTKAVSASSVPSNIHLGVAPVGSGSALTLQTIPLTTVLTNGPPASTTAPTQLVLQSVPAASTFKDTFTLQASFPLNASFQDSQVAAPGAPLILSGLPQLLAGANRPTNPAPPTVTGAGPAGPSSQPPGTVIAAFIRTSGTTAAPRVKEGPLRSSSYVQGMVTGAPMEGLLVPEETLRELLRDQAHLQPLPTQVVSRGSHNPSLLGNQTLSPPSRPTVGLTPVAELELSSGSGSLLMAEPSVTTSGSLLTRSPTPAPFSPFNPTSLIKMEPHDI
Sequence of CRX (O43186 whole entry): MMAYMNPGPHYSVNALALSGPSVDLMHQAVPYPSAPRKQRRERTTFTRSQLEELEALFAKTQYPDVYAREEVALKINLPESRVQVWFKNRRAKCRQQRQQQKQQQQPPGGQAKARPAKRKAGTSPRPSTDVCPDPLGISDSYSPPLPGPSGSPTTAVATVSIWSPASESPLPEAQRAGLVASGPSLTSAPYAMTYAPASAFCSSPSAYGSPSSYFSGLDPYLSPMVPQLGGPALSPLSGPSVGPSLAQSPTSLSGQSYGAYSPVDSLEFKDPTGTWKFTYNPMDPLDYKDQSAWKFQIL
Sequence of ETV6 (P41212 whole entry): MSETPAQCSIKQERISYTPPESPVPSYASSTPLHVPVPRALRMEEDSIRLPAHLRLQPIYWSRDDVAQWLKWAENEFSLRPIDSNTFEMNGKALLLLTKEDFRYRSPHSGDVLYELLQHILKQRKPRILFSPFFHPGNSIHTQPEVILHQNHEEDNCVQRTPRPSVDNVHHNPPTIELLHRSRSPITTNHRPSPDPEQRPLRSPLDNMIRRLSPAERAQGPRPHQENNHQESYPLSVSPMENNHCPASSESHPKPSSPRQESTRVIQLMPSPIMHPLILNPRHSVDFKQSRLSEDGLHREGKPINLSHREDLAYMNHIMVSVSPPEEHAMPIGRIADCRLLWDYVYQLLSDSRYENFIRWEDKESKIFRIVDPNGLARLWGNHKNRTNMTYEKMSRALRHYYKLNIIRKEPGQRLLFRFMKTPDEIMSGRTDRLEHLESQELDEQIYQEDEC
Sequence of ETV5 (P41161 whole entry): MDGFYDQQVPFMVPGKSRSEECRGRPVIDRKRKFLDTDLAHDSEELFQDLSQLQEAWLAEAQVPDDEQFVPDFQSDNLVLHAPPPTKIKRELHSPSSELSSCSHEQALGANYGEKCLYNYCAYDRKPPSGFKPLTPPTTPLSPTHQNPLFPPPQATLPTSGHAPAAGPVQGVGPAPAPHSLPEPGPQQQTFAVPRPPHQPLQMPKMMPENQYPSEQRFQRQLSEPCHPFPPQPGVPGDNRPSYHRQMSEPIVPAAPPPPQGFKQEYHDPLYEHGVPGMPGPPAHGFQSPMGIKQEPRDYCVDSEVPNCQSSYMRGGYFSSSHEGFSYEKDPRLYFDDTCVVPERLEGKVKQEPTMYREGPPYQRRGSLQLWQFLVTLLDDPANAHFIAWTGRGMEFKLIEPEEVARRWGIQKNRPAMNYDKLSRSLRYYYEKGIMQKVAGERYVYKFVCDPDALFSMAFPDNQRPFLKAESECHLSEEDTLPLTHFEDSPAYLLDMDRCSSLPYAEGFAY

CATTAC
binding signal (FEV): 1.12 fold enrichment (6-mer frequency, TF over GST control)
binding signal (ETV5): 1.13 fold enrichment (6-mer frequency, TF over GST control)
binding signal (HSF1): 1.02 fold enrichment (6-mer frequency, TF over GST control)
binding signal (SPIC): 1.05 fold enrichment (6-mer frequency, TF over GST control)
binding signal (ELF4): 1.1 fold enrichment (6-mer frequency, TF over GST control)
binding signal (ELK4): 1.17 fold enrichment (6-mer frequency, TF over GST control)
binding signal (ETV2): 1.22 fold enrichment (6-mer frequency, TF over GST control)
binding signal (ELF3): 1.08 fold enrichment (6-mer frequency, TF over GST control)
binding signal (CRX): 1.18 fold enrichment (6-mer frequency, TF over GST control)
binding signal (ETV1): 1.18 fold enrichment (6-mer frequency, TF over GST control)
binding signal (ERF): 1.09 fold enrichment (6-mer frequency, TF over GST control)
binding signal (ETV3L): 1.14 fold enrichment (6-mer frequency, TF over GST control)
binding signal (ETS2): 1.23 fold enrichment (6-mer frequency, TF over GST control)
binding signal (SPDEF): 1.14 fold enrichment (6-mer frequency, TF over GST control)
binding signal (ETV7): 1.03 fold enrichment (6-mer frequency, TF over GST control)
binding signal (ELF5): 1.1 fold enrichment (6-mer frequency, TF over GST control)
binding signal (ETV3): 1.13 fold enrichment (6-mer frequency, TF over GST control)
binding signal (ETV6): 1.11 fold enrichment (6-mer frequency, TF over GST control)
